Measurements: PubChem BioAssay AID1159580 (chemical genetic matrix, 2015)
About 2,000 (36%) of roughly 5,500 compounds were called active. Another 18% or so got no clear call; they are omitted. Cut-off read from the data, not from the text of the source: active = normalized growth mostly below about 0.91 (no sharp cut-off); inconclusive = no clear call, values can overlap the other calls; inactive = mostly above about 0.92. The list shows a part of the results.

Assay: chemical genetic growth profiling, strain panel (AID 1159580);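 note: tested at 20 µM; growth read once vehicle control cultures reached saturation at 30 °C; 1 = growth at the plate median or of vehicle wells; lower values mean less growth of the strain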
Details: growth OD

Measured: normalized growth

CC(C)=CCC1=C(O)c2ccccc2C(=O)C1=O
inactive: S. cerevisiae deletion strains, locus YJR075W, strain HOC1, hits give low values 1.03 | S. cerevisiae deletion strains, locus YKL009W, strain mrt4, hits give low values 0.945 | S. cerevisiae deletion strains, locus YKL190W, strain CNB1, hits give low values 0.951 | S. cerevisiae deletion strains, locus YLR039C, strain RIC1, hits give low values 0.705 | S. cerevisiae deletion strains, locus YLR058C, strain SHM2, hits give low values 0.954 | S. cerevisiae deletion strains, locus YLR102C, strain apc9, hits give low values 0.963 | S. cerevisiae deletion strains, locus YLR113W, strain HOG1, hits give low values 0.965 | S. cerevisiae deletion strains, locus YLR262C, strain YPT6, hits give low values 0.733 | S. cerevisiae deletion strains, locus YLR330W, strain CHS5, hits give low values 0.948 | S. cerevisiae deletion strains, locus YLR342W, strain FKS1 (second series), hits give low values 0.844 | S. cerevisiae deletion strains, locus YLR371W, strain rom2, hits give low values 0.939 | S. cerevisiae deletion strains, locus YLR418C, strain cdc73, hits give low values 1.03 | S. cerevisiae deletion strains, locus YML016C, strain PPZ1, hits give low values 0.958 | S. cerevisiae deletion strains, locus YML032C, strain rad52, hits give low values 0.906 | S. cerevisiae deletion strains, locus YML124C, strain tub3, hits give low values 0.935 | S. cerevisiae deletion strains, locus YMR078C, strain ctf18, hits give low values 0.921 | S. cerevisiae deletion strains, locus YMR263W, strain SAP30, hits give low values 1.01 | S. cerevisiae deletion strains, locus YMR307W, strain GAS1, hits give low values 0.721 | S. cerevisiae deletion strains, locus YNL067W, strain RPL9B, hits give low values 0.989 | S. cerevisiae deletion strains, locus YNL128W, strain TEP1, hits give low values 0.945 | S. cerevisiae deletion strains, locus YNL153C, strain GIM3, hits give low values 0.965 | S. cerevisiae deletion strains, locus YNL183C, strain NPR1, hits give low values 0.914 | S. cerevisiae deletion strains, locus YNL233W, strain BNI4, hits give low values 0.964 | S. cerevisiae deletion strains, locus YNL248C, strain rpa49, hits give low values 0.974 | S. cerevisiae deletion strains, locus YNL298W, strain CLA4, hits give low values 0.914 | S. cerevisiae deletion strains, locus YNL322C, strain KRE1, hits give low values 0.934 | S. cerevisiae deletion strains, locus YNR052C, strain pop2, hits give low values 0.918 | S. cerevisiae deletion strains, locus YOL012C, strain htz1 1.37 | S. cerevisiae deletion strains, locus YOL147C, strain pex11, hits give low values 0.953 | S. cerevisiae deletion strains, locus YOR061W, strain CKA2, hits give low values 0.953 | S. cerevisiae deletion strains, locus YOR069W, strain VPS5, hits give low values 0.934 | S. cerevisiae deletion strains, locus YOR136W, strain idh2, hits give low values 0.928 | S. cerevisiae deletion strains, locus YOR184W, strain ser1, hits give low values 0.894 | S. cerevisiae deletion strains, locus YOR231W, strain MKK1, hits give low values 0.966 | S. cerevisiae deletion strains, locus YOR316C, strain cot1, hits give low values 0.968 | S. cerevisiae deletion strains, locus YPL055C, strain LGE1, hits give low values 1.05 | S. cerevisiae deletion strains, locus YPL256C, strain CLN2, hits give low values 1.02 | S. cerevisiae deletion strains, locus YPR119W, strain clb2, hits give low values 0.967 | S. cerevisiae deletion strains, locus YPR163C, strain tif3, hits give low values 0.957 | S. cerevisiae deletion strains, locus YPR167C, strain met16, hits give low values 0.937 | S. cerevisiae deletion strains, strain wtn01, hits give low values 0.951 | S. cerevisiae strains, strain wild type, hits give low values 0.934
active: S. cerevisiae deletion strains, locus YKL068W, hits give low values 0.887 | S. cerevisiae deletion strains, locus YKL085W, strain MDH1 (second series), hits give low values 0.884 | S. cerevisiae deletion strains, locus YKL085W, strain MDH1, hits give low values 0.884 | S. cerevisiae deletion strains, locus YKL160W, strain elf1, hits give low values 0.741 | S. cerevisiae deletion strains, locus YKR001C, strain vps1, hits give low values 0.788 | S. cerevisiae deletion strains, locus YKR026C, strain gcn3, hits give low values 0.775 | S. cerevisiae deletion strains, locus YKR091W, strain srl3, hits give low values 0.809 | S. cerevisiae deletion strains, locus YLL001W, strain dnm1, hits give low values 0.598 | S. cerevisiae deletion strains, locus YLL026W, hits give low values 0.808 | S. cerevisiae deletion strains, locus YLL041C, strain sdh2, hits give low values 0.815 | S. cerevisiae deletion strains, locus YLR027C, strain aat2, hits give low values 0.823 | S. cerevisiae deletion strains, locus YLR221C, strain rsa3, hits give low values 0.819 | S. cerevisiae deletion strains, locus YLR258W, strain gsy2, hits give low values 0.797 | S. cerevisiae deletion strains, locus YLR262C, strain YPT6 (second series), hits give low values 0.334 | S. cerevisiae deletion strains, locus YLR268W, strain sec22, hits give low values 0.879 | S. cerevisiae deletion strains, locus YLR320W, strain mms22, hits give low values 0.741 | S. cerevisiae deletion strains, locus YLR342W, strain FKS1, hits give low values 0.727 | S. cerevisiae deletion strains, locus YLR357W, strain rsc2, hits give low values 0.837 | S. cerevisiae deletion strains, locus YLR370C, strain arc18, hits give low values 0.806 | S. cerevisiae deletion strains, locus YLR384C, strain iki3, hits give low values 0.818 | S. cerevisiae deletion strains, locus YML120C, strain ndi1, hits give low values 0.759 | S. cerevisiae deletion strains, locus YMR058W, strain fet3, hits give low values 0.651 | S. cerevisiae deletion strains, locus YMR125W, strain sto1, hits give low values 0.884 | S. cerevisiae deletion strains, locus YMR129W, hits give low values 0.773 | S. cerevisiae deletion strains, locus YMR205C, strain PFK2, hits give low values 0.837 | S. cerevisiae deletion strains, locus YMR223W, strain ubp8, hits give low values 0.864 | S. cerevisiae deletion strains, locus YMR231W, strain pep5, hits give low values 0.791 | S. cerevisiae deletion strains, locus YNL071W, strain lat1, hits give low values 0.837 | S. cerevisiae deletion strains, locus YNL209W, strain ssb2, hits give low values 0.715 | S. cerevisiae deletion strains, locus YNL250W, strain rad50, hits give low values 0.897 | S. cerevisiae deletion strains, locus YNL271C, strain bni1, hits give low values 0.892 | S. cerevisiae deletion strains, locus YNL307C, strain MCK1, hits give low values 0.904 | S. cerevisiae deletion strains, locus YNL322C, strain KRE1 (second series), hits give low values 0.791 | S. cerevisiae deletion strains, locus YNR049C, strain mso1, hits give low values 0.772 | S. cerevisiae deletion strains, locus YOL006C, strain TOP1, hits give low values 0.29 | S. cerevisiae deletion strains, locus YOR001W, strain rrp6, hits give low values 0.864 | S. cerevisiae deletion strains, locus YOR070C, strain gyp1, hits give low values 0.821 | S. cerevisiae deletion strains, locus YOR080W, strain dia2, hits give low values 0.789 | S. cerevisiae deletion strains, locus YOR083W, strain WHI5, hits give low values 0.772 | S. cerevisiae deletion strains, locus YOR106W, strain vam3, hits give low values 0.595 | S. cerevisiae deletion strains, locus YOR144C, strain elg1, hits give low values 0.933 | S. cerevisiae deletion strains, locus YOR265W, strain rbl2, hits give low values 0.822 | S. cerevisiae deletion strains, locus YOR270C, strain vph1, hits give low values 0.294 | S. cerevisiae deletion strains, locus YOR290C, strain snf2, hits give low values 0.778 | S. cerevisiae deletion strains, locus YPL051W, strain arl3, hits give low values 0.657 | S. cerevisiae deletion strains, locus YPL078C, strain atp4, hits give low values 0.678 | S. cerevisiae deletion strains, locus YPL106C, strain sse1, hits give low values 0.816 | S. cerevisiae deletion strains, locus YPL240C, strain hsp82, hits give low values 0.825 | S. cerevisiae deletion strains, locus YPL241C, strain CIN2, hits give low values 0.925 | S. cerevisiae deletion strains, locus YPR141C, strain kar3, hits give low values 0.839
